Values joined by “and” are separate entries in the source; they are usually repeats but may differ in a detail not shown here. Identical values can stand only once. In all, about 5,500 compounds went through this assay and about 2,000 (36%) were called active. Inconclusive results (about 18%) are left out. Cut-off read from the data, not from the text of the source: active = normalized growth mostly below about 0.91 (no sharp cut-off); inconclusive = no clear call, values can overlap the other calls; inactive = mostly above about 0.92. This is one part of the list.
Assay: chemical genetic growth profiling, strain panel (AID 1159580);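 note: tested at 20 µM; growth read once vehicle control cultures reached saturation at 30 °C; 1 = growth at the plate median or of vehicle wells; lower values mean less growth of the strain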
Conditions: S. cerevisiae deletion strains, growth OD

Measured: normalized growth

CCC(CCC(C)[C@H]1CCC2C3CC=C4C[C@@H](O)CC[C@]4(C)C3CC[C@@]21C)C(C)C (stereo partly drawn)
inactive: locus YAL013W, strain DEP1, active compounds read low 0.998 | locus YAL021C, strain ccr4, active compounds read low 1.01 | locus YAL026C, strain drs2, active compounds read low 1.01 | locus YAL030W, strain snc1, active compounds read low 1.01 | locus YBL061C, strain skt5, active compounds read low 1.02 | locus YBR009C, strain hhf1, active compounds read low 1.02 | locus YBR021W, strain FUR4, active compounds read low 1.02 | locus YBR023C, strain chs3, active compounds read low 1.01 | locus YBR171W, strain sec66, active compounds read low 1.04 | locus YBR229C, strain ROT2, active compounds read low 0.988 | locus YBR231C, strain swc5, active compounds read low 1.01 | locus YBR279W, strain paf1, active compounds read low 1.01 | locus YCL011C, strain gbp2, active compounds read low 1.02 | locus YCL016C, strain dcc1, active compounds read low 1.02 | locus YCL029C, strain bik1, active compounds read low 0.999 | locus YCL061C, strain MRC1, active compounds read low 1.02 | locus YCL069W, strain vba3, active compounds read low 1.02 | locus YCR088W, strain abp1, active compounds read low 1.02 | locus YDL005C, strain med2, active compounds read low 1.02 | locus YDL035C, strain GPR1, active compounds read low 1.05 | locus YDL040C, strain nat1, active compounds read low 1.02 | locus YDL074C, strain BRE1, active compounds read low 1.05 | locus YDL101C, strain DUN1, active compounds read low 0.973 | locus YDL134C, strain PPH21, active compounds read low 0.97 | locus YDL185W, strain tfp1, active compounds read low 0.976 | locus YDL192W, strain arf1, active compounds read low 1.02 | locus YDR001C, strain nth1, active compounds read low 1.01 | locus YDR069C, strain doa4, active compounds read low 1.03 | locus YDR101C, strain arx1, active compounds read low 1.03 | locus YDR137W, strain rgp1, active compounds read low 1.01 | locus YDR150W, strain NUM1, active compounds read low 0.997 | locus YDR159W, strain sac3, active compounds read low 1.04 | locus YDR162C, strain NBP2, active compounds read low 0.994 | locus YDR195W, strain ref2 1.03 | locus YDR297W, strain sur2, active compounds read low 1.03 | locus YDR318W, strain mcm21, active compounds read low 0.986 | locus YDR334W, strain swr1, active compounds read low 1.03 | locus YDR335W, strain msn5, active compounds read low 1.01 | locus YDR388W, active compounds read low 0.975 | locus YDR392W, strain spt3, active compounds read low 1.02 | locus YDR502C, strain sam2, active compounds read low 0.973 | locus YEL003W, strain gim4, active compounds read low 1.01 | locus YEL037C, strain rad23, active compounds read low 1.02 | locus YEL061C, strain CIN8 (second series), active compounds read low 1.02 | locus YER015W, strain faa2, active compounds read low 1.01 | locus YER016W, strain bim1, active compounds read low 1.02 | locus YER110C, active compounds read low 0.979 | locus YER111C, strain swi4, active compounds read low 1.02 | locus YER155C, strain BEM2 (second series), active compounds read low 1.04 | locus YER155C, strain BEM2, active compounds read low 0.982 | locus YER167W, strain BCK2, active compounds read low 1.01 | locus YFR010W, strain ubp6, active compounds read low 1.02 | locus YGL078C, strain dbp3, active compounds read low 0.983 | locus YGL086W, strain mad1, active compounds read low 0.989 | locus YGL167C, strain pmr1, active compounds read low 1.03 | locus YGL173C, strain kem1, active compounds read low 1.02 | locus YGL227W, strain vid30, active compounds read low 1.02 | locus YGL240W, strain doc1, active compounds read low 1.03 | locus YGL248W, strain PDE1, active compounds read low 0.978 | locus YGL253W, strain hxk2, active compounds read low 1.02 | locus YGR135W, strain pre9, active compounds read low 0.958 | locus YGR252W, strain gcn5, active compounds read low 0.929 | locus YHR013C, strain ard1, active compounds read low 1.04 | locus YHR027C, strain rpn1, active compounds read low 1.01 | locus YHR030C, strain SLT2, active compounds read low 0.996 | locus YHR079C, strain IRE1 (second series), active compounds read low 0.987 | locus YHR079C, strain IRE1, active compounds read low 0.984 | locus YHR094C, strain hxt1, active compounds read low 0.984 | locus YHR129C, strain ARP1, active compounds read low 0.994 | locus YHR142W, strain chs7, active compounds read low 1.02 | locus YHR200W, strain rpn10, active compounds read low 0.961 | locus YIL066C, strain RNR3, active compounds read low 1.01 | locus YIL073C, strain SPO22, active compounds read low 1.02 | locus YIL125W, strain kgd1, active compounds read low 0.993 | locus YIR030C, strain dcg1, active compounds read low 0.986 | locus YJL092W, strain hpr5, active compounds read low 1.02 | locus YJL095W, strain BCK1 (second series), active compounds read low 1.01 | locus YJL095W, strain BCK1, active compounds read low 0.972 and 0.979 | locus YJL115W, strain asf1, active compounds read low 1 | locus YJL129C, strain trk1, active compounds read low 1.03 | locus YJL134W, strain LCB3, active compounds read low 0.991 | locus YJL154C, strain vps35, active compounds read low 1.02 | locus YJL164C, strain tpk1, active compounds read low 1.01 | locus YJL166W, strain qcr8, active compounds read low 1.02 | locus YJL168C, strain set2, active compounds read low 0.988 | locus YJL187C, strain SWE1 (second series), active compounds read low 0.977 | locus YJL187C, strain SWE1, active compounds read low 1.01 | locus YJR043C, strain POL32, active compounds read low 1.06 | locus YJR066W, strain TOR1, active compounds read low 0.915 | locus YKL009W, strain mrt4, active compounds read low 1.01 | locus YKL068W, active compounds read low 0.981 | locus YKL085W, strain MDH1 (second series), active compounds read low 0.998 | locus YKL085W, strain MDH1, active compounds read low 0.998 | locus YKL160W, strain elf1, active compounds read low 1.01 | locus YKR001C, strain vps1, active compounds read low 1 | locus YKR026C, strain gcn3, active compounds read low 1.02 | locus YKR091W, strain srl3, active compounds read low 1.01 | locus YLL001W, strain dnm1, active compounds read low 1.01 | locus YLL026W, active compounds read low 1.02 | locus YLL041C, strain sdh2, active compounds read low 1.01 | locus YLR027C, strain aat2, active compounds read low 1.02 | locus YLR039C, strain RIC1, active compounds read low 1.04 | locus YLR058C, strain SHM2, active compounds read low 0.998 | locus YLR102C, strain apc9, active compounds read low 0.976 | locus YLR113W, strain HOG1, active compounds read low 0.97 | locus YLR221C, strain rsa3, active compounds read low 1.01 | locus YLR258W, strain gsy2, active compounds read low 1 | locus YLR262C, strain YPT6 (second series), active compounds read low 1.03 | locus YLR262C, strain YPT6, active compounds read low 1.05 | locus YLR268W, strain sec22, active compounds read low 1.01 | locus YLR320W, strain mms22, active compounds read low 1.03 | locus YLR342W, strain FKS1 (second series), active compounds read low 1.08 | locus YLR342W, strain FKS1, active compounds read low 1.03 | locus YLR357W, strain rsc2, active compounds read low 1 | locus YLR370C, strain arc18, active compounds read low 1.01 | locus YLR371W, strain rom2, active compounds read low 1 | locus YLR384C, strain iki3, active compounds read low 1.02 | locus YLR418C, strain cdc73, active compounds read low 0.964 | locus YML016C, strain PPZ1, active compounds read low 1 | locus YML032C, strain rad52, active compounds read low 1.01 | locus YML120C, strain ndi1, active compounds read low 1.01 | locus YML124C, strain tub3, active compounds read low 0.986 | locus YMR058W, strain fet3, active compounds read low 1.02 | locus YMR078C, strain ctf18, active compounds read low 0.971 | locus YMR125W, strain sto1, active compounds read low 1.01 | locus YMR129W, active compounds read low 1.01 | locus YMR205C, strain PFK2, active compounds read low 1.03 | locus YMR223W, strain ubp8, active compounds read low 0.987 | locus YMR231W, strain pep5, active compounds read low 0.997 | locus YMR307W, strain GAS1, active compounds read low 0.996 | locus YNL067W, strain RPL9B, active compounds read low 0.988 | locus YNL071W, strain lat1, active compounds read low 1.01 | locus YNL128W, strain TEP1, active compounds read low 1.01 | locus YNL153C, strain GIM3, active compounds read low 0.986 | locus YNL183C, strain NPR1, active compounds read low 0.905 | locus YNL209W, strain ssb2, active compounds read low 1.01 | locus YNL233W, strain BNI4, active compounds read low 0.968 | locus YNL248C, strain rpa49, active compounds read low 1.01 | locus YNL250W, strain rad50, active compounds read low 0.961 | locus YNL271C, strain bni1, active compounds read low 0.974 | locus YNL298W, strain CLA4, active compounds read low 0.993 | locus YNL307C, strain MCK1, active compounds read low 0.978 | locus YNL322C, strain KRE1 (second series), active compounds read low 1.01 | locus YNR049C, strain mso1, active compounds read low 1.01 | locus YNR052C, strain pop2, active compounds read low 0.973 | locus YOL006C, strain TOP1, active compounds read low 1.1 | locus YOL012C, strain htz1 0.713 | locus YOL147C, strain pex11, active compounds read low 0.989 | locus YOR001W, strain rrp6, active compounds read low 1.03 | locus YOR061W, strain CKA2, active compounds read low 1.02 | locus YOR069W, strain VPS5, active compounds read low 0.99 | locus YOR070C, strain gyp1, active compounds read low 1.05 | locus YOR080W, strain dia2, active compounds read low 1.02 | locus YOR083W, strain WHI5, active compounds read low 1.02 | locus YOR106W, strain vam3, active compounds read low 1.02 | locus YOR136W, strain idh2, active compounds read low 0.971 | locus YOR144C, strain elg1, active compounds read low 0.988 | locus YOR184W, strain ser1, active compounds read low 1.05 | locus YOR231W, strain MKK1, active compounds read low 0.991 | locus YOR265W, strain rbl2, active compounds read low 1.02 | locus YOR270C, strain vph1, active compounds read low 1.03 | locus YOR290C, strain snf2, active compounds read low 1.02 | locus YOR316C, strain cot1, active compounds read low 0.978 | locus YPL051W, strain arl3, active compounds read low 1.04 | locus YPL078C, strain atp4, active compounds read low 1.01 | locus YPL106C, strain sse1, active compounds read low 1.01 | locus YPL240C, strain hsp82, active compounds read low 1.01 | locus YPL256C, strain CLN2, active compounds read low 0.989 | locus YPR119W, strain clb2, active compounds read low 0.97 | locus YPR141C, strain kar3, active compounds read low 0.972 | locus YPR163C, strain tif3, active compounds read low 0.979 | locus YPR167C, strain met16, active compounds read low 0.97 | strain wtn01, active compounds read low 1.01
